Data from PubChem BioAssay (NCATS).
Inconclusive results are not listed. Calls of active or inactive are those of the source. Calls come from the whole dose curve; as a rule, active = well fitted inhibition curve with a large enough effect; inconclusive = small, poorly fitted or top-dose-only effect; inactive = flat fitted curve, though single readings scatter. Bridge positions count the residues as written; N and C are the ends. Square brackets hold non-standard residues; d marks the D form. Peptide text beside a SMILES is read from it. * marks the point of attachment. Ileψ(thiazoline)Cys = CC[C@H](C)[C@H](N)C1=N[C@H](C(=O)*)CS1; d(aIle) = CC[C@H](C)[C@@H](N)C(=O)O; dOrn = NCCC[C@@H](N)C(=O)O

These molecules were tested on P93_24 (assay: qHTS profiling for inhibitors of Plasmodium falciparum proliferation (AID 504749; note: nearly all actives have a fitted effect of over 60% in size)). Conditions: P. falciparum in erythrocytes, SYBR Green DNA, 72 h; series mostly up to 12.8 µM.
In short: (§1)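 Each compound contacts P. falciparum-infected red blood cells for 72 h at 37 C; lysis buffer (Tris, EDTA, saponin, Triton X, SYBR Green I) is added and fluorescence measured next morning; values normalized to controls.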
Potency is the fitted concentration of half-maximal effect.

Potency, active:
O=C(N/N=C\c1ccc([N+](=O)[O-])o1)c1ccc(O)cc1 2.82 µM
C[C@@H](CNC1CCCCC1)OC(=O)c1ccccc1 3.16 µM

Potency, inactive:
C[C@@H]1C[C@H]2[C@@H]3C[C@H](F)C4=CC(=O)C=C[C@@]4(C)[C@]3(F)[C@H](O)C[C@]2(C)[C@@]1(O)C(=O)CO
C[C@H](O)Cn1cnc2c1c(=O)n(C)c(=O)n2C
CC(=C(CCOP(=O)(O)O)SC(=O)c1ccccc1)N(C=O)Cc1cnc(C)nc1N
NC[C@@H]1O[C@@H](O[C@H]2[C@H](O)[C@H](O[C@@H]3O[C@H](CO)[C@@H](O)[C@H](N)[C@@H]3O)[C@@H](N)C[C@H]2N)[C@H](N)C[C@@H]1O
CCc1c(C)[nH]c2c1C(=O)[C@H](CN1CCOCC1)CC2
CC[C@H](C)[C@H](N)C1=N[C@H](C(=O)N[C@@H](CC(C)C)C(=O)N[C@@H](CCC(=O)O)C(=O)N[C@@H](C(=O)N[C@H]2CCCCNC(=O)[C@@H](CC(N)=O)NC(=O)[C@@H](CC(=O)O)NC(=O)[C@@H](Cc3cnc[nH]3)NC(=O)[C@@H](Cc3ccccc3)NC(=O)[C@@H]([C@@H](C)CC)NC(=O)[C@@H](CCCN)NC2=O)[C@@H](C)CC)CS1 ({Ileψ(thiazoline)Cys}-LE[d(aIle)]K[dOrn][d(aIle)][dF][dH][dD][dN]; lactam 4-C)
CCOC(=O)O[C@@H](C)OC(=O)[C@@H]1N2C(=O)[C@@H](NC(=O)[C@@H](N)c3ccccc3)[C@H]2SC1(C)C
Cc1ccsc1/C=C\C1=NCCCN1C
C#C[C@]1(O)CC[C@@H]2[C@H]3CCC4=CCCC[C@@H]4[C@@H]3CC[C@@]21C
CC1(C)[C@@H](OC(=O)CCC(=O)O)CC[C@@]2(C)[C@H]1CC[C@@]1(C)[C@H]2C(=O)C=C2[C@H]3C[C@](C)(C(=O)O)CC[C@]3(C)CC[C@@]21C
C[C@H](CCC(=O)O)[C@H]1CC[C@@H]2[C@@H]3[C@@H](O)C[C@H]4C[C@@H](O)CC[C@@]4(C)[C@H]3CC[C@@]21C

The molecules below were run on P94_40 in the same assay as above. Conditions: P. falciparum in erythrocytes, SYBR Green DNA, 72 h; series mostly up to 12.8 µM.
In short: as §1

Potency, active:
O=C(N/N=C\c1ccc([N+](=O)[O-])o1)c1ccc(O)cc1 3.55 µM
C[C@@H](CNC1CCCCC1)OC(=O)c1ccccc1 3.55 µM

Potency, inactive:
C[C@@H]1C[C@H]2[C@@H]3C[C@H](F)C4=CC(=O)C=C[C@@]4(C)[C@]3(F)[C@H](O)C[C@]2(C)[C@@]1(O)C(=O)CO
C[C@H](O)Cn1cnc2c1c(=O)n(C)c(=O)n2C
CCCCC[C@H](O)/C=C\[C@@H]1[C@H](O)CC(=O)[C@@H]1CCCCCCC(=O)O
CC(=C(CCOP(=O)(O)O)SC(=O)c1ccccc1)N(C=O)Cc1cnc(C)nc1N
NC[C@@H]1O[C@@H](O[C@H]2[C@H](O)[C@H](O[C@@H]3O[C@H](CO)[C@@H](O)[C@H](N)[C@@H]3O)[C@@H](N)C[C@H]2N)[C@H](N)C[C@@H]1O
CCc1c(C)[nH]c2c1C(=O)[C@H](CN1CCOCC1)CC2
C=C1c2c(Cl)ccc(O)c2C(O)=C2C(=O)[C@@]3(O)C(O)=C(C(N)=O)C(=O)[C@@H](N(C)C)[C@@H]3[C@@H](O)[C@H]12
CC[C@H](C)[C@H](N)C1=N[C@H](C(=O)N[C@@H](CC(C)C)C(=O)N[C@@H](CCC(=O)O)C(=O)N[C@@H](C(=O)N[C@H]2CCCCNC(=O)[C@@H](CC(N)=O)NC(=O)[C@@H](CC(=O)O)NC(=O)[C@@H](Cc3cnc[nH]3)NC(=O)[C@@H](Cc3ccccc3)NC(=O)[C@@H]([C@@H](C)CC)NC(=O)[C@@H](CCCN)NC2=O)[C@@H](C)CC)CS1 ({Ileψ(thiazoline)Cys}-LE[d(aIle)]K[dOrn][d(aIle)][dF][dH][dD][dN]; lactam 4-C)
CCOC(=O)O[C@@H](C)OC(=O)[C@@H]1N2C(=O)[C@@H](NC(=O)[C@@H](N)c3ccccc3)[C@H]2SC1(C)C
Cc1ccsc1/C=C\C1=NCCCN1C
O=C(O)COCCN1CCN([C@@H](c2ccccc2)c2ccc(Cl)cc2)CC1
C#C[C@]1(O)CC[C@@H]2[C@H]3CCC4=CCCC[C@@H]4[C@@H]3CC[C@@]21C
CC1(C)[C@@H](OC(=O)CCC(=O)O)CC[C@@]2(C)[C@H]1CC[C@@]1(C)[C@H]2C(=O)C=C2[C@H]3C[C@](C)(C(=O)O)CC[C@]3(C)CC[C@@]21C
C[C@H](CCC(=O)O)[C@H]1CC[C@@H]2[C@@H]3[C@@H](O)C[C@H]4C[C@@H](O)CC[C@@]4(C)[C@H]3CC[C@@]21C

These molecules were tested on PAD in the same assay as above. Conditions: P. falciparum in erythrocytes, SYBR Green DNA, 72 h; series mostly up to 12.8 µM.
In short: as §1

Potency, inactive:
C[C@@H]1C[C@H]2[C@@H]3C[C@H](F)C4=CC(=O)C=C[C@@]4(C)[C@]3(F)[C@H](O)C[C@]2(C)[C@@]1(O)C(=O)CO
C[C@H](O)Cn1cnc2c1c(=O)n(C)c(=O)n2C
CCCCC[C@H](O)/C=C\[C@@H]1[C@H](O)CC(=O)[C@@H]1CCCCCCC(=O)O
CC(=C(CCOP(=O)(O)O)SC(=O)c1ccccc1)N(C=O)Cc1cnc(C)nc1N
NC[C@@H]1O[C@@H](O[C@H]2[C@H](O)[C@H](O[C@@H]3O[C@H](CO)[C@@H](O)[C@H](N)[C@@H]3O)[C@@H](N)C[C@H]2N)[C@H](N)C[C@@H]1O
CCc1c(C)[nH]c2c1C(=O)[C@H](CN1CCOCC1)CC2
C=C1c2c(Cl)ccc(O)c2C(O)=C2C(=O)[C@@]3(O)C(O)=C(C(N)=O)C(=O)[C@@H](N(C)C)[C@@H]3[C@@H](O)[C@H]12
CC[C@H](C)[C@H](N)C1=N[C@H](C(=O)N[C@@H](CC(C)C)C(=O)N[C@@H](CCC(=O)O)C(=O)N[C@@H](C(=O)N[C@H]2CCCCNC(=O)[C@@H](CC(N)=O)NC(=O)[C@@H](CC(=O)O)NC(=O)[C@@H](Cc3cnc[nH]3)NC(=O)[C@@H](Cc3ccccc3)NC(=O)[C@@H]([C@@H](C)CC)NC(=O)[C@@H](CCCN)NC2=O)[C@@H](C)CC)CS1 ({Ileψ(thiazoline)Cys}-LE[d(aIle)]K[dOrn][d(aIle)][dF][dH][dD][dN]; lactam 4-C)
CCOC(=O)O[C@@H](C)OC(=O)[C@@H]1N2C(=O)[C@@H](NC(=O)[C@@H](N)c3ccccc3)[C@H]2SC1(C)C
Cc1ccsc1/C=C\C1=NCCCN1C
O=C(O)COCCN1CCN([C@@H](c2ccccc2)c2ccc(Cl)cc2)CC1
C#C[C@]1(O)CC[C@@H]2[C@H]3CCC4=CCCC[C@@H]4[C@@H]3CC[C@@]21C
CC1(C)[C@@H](OC(=O)CCC(=O)O)CC[C@@]2(C)[C@H]1CC[C@@]1(C)[C@H]2C(=O)C=C2[C@H]3C[C@](C)(C(=O)O)CC[C@]3(C)CC[C@@]21C
C[C@H](CCC(=O)O)[C@H]1CC[C@@H]2[C@@H]3[C@@H](O)C[C@H]4C[C@@H](O)CC[C@@]4(C)[C@H]3CC[C@@]21C
CN1CCO[C@H](c2ccccc2)c2ccccc2C1

Potency, active:
O=C(N/N=C\c1ccc([N+](=O)[O-])o1)c1ccc(O)cc1 2.51 µM
C[C@@H](CNC1CCCCC1)OC(=O)c1ccccc1 3.16 µM
